JMJD2A Tudor inh = inhibitors of human JMJD2A Tudor domain; Potency, µM (series often up to 114 µM), hits mostly inhibitors; O75164; AlphaScreen JMJD2A-Tudor / H3K4me3 peptide binding; 390,000 compounds, 4.4% hits; note: nearly all actives have a fitted effect of over 50% in size
PI5P4Ka inh = inhibitors of human PI5P4K alpha. PI5P4Kalpha enzyme, ADP-Glo luminescence, 60 min; hits give low values. max response, %. 330,000 compounds, 1.2% hits. AID 652105; active = max response of -50% or lower; inconclusive = between -30% and -50%; inactive = -30% or higher; note: value at the top dose of about 77 µM
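PI5P4Kalpha ADP-Glo assay; 5 microM ATP final; 60 min RT reaction; HEPES pH 7.4/EGTA/CHAPS, 5% DMSO; controls lacking substrate or enzyme; luminescent end-point.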
HP1b chromo inh = blocks HP1-beta chromodomain binding to methylated histone tails; AlphaScreen HP1-beta / biotin-H3K9me3 peptide binding; Potency, µM (top dose mostly 114 µM), actives largely listed as inhibitors; P83916; AID 540317; 390,000 compounds, 0.56% hits; note: nearly all actives have a fitted effect of over 70% in size
Target sequence (P83916 whole entry, looked up): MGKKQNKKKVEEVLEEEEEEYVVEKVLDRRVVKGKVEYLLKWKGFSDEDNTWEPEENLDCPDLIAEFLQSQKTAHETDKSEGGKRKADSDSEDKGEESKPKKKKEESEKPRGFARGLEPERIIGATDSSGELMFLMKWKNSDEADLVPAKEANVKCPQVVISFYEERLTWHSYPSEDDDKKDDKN
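HP1-beta protein (50 nM final) preincubated 30 min at room temperature with biotinylated H3(1-18)K9me3 peptide (50 nM) in PBS pH 7.4, 0.01% Tween-20, then compound added for 30 min. AlphaScreen streptavidin donor/nickel chelate acceptor beads (10 ug/mL final), 30 min dark, luminescence read.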
PLK1 PBD block = inhibitors of human PLK1 polo-box domain binding; P53350; Plk1 PBD binding of FITC phosphopeptide, fluorescence polarization; Potency, µM, usual class: inhibitors; 360,000 compounds, 2.8% hits; note: series mostly up to about 57 µM; nearly all actives have a fitted effect of over 65% in size
G9a block = inhibitors of human histone lysine methyltransferase G9a; Q96KQ7; G9a H3K9 monomethylation, AlphaScreen, 2 h; Potency, µM (top dose mostly 102 µM), hits mostly inhibitors; 350,000 compounds, 8.8% hits; AID 504332; note: nearly all actives have a fitted effect of over 75% in size
Target sequence (Q96KQ7 913-1193 limits assumed): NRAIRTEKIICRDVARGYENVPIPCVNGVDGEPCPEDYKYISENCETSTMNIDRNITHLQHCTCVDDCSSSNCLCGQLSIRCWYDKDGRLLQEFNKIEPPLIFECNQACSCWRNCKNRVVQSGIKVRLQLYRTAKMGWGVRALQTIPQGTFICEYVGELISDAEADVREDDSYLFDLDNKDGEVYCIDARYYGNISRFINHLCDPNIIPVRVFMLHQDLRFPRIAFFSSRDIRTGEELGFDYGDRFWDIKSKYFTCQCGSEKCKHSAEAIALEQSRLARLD
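Chemiluminescent proximity detection of H3K9 monomethylation, read after 10 min bead incubation in the dark. Reaction: 20 nM G9a, 500 nM biotin-H3K9 peptide, 20 uM SAM cofactor, 2 h, room temperature, following 15 min enzyme-compound preincubation.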
BAZ2B inh = BAZ2B (human) inhibition. 360,000 compounds, 4.4% hits. Potency, µM (highest dose often 114 µM), usual class: inhibitors. AlphaScreen BAZ2B-H3K14Ac peptide displacement. Q9UIF8; note: nearly all actives have a fitted effect of over 60% in size
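AlphaScreen luminescence quantifies BAZ2B engagement of H3K14Ac peptide; the protein and biotinylated peptide are both at 50 nM final, buffer PBS pH 7.4 with 0.01% Tween-20, all steps at room temperature.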
Hits are given with their value; n = inactive; u = inconclusive; x = no result given; [ ] = remark or other dose. Hits are enriched below; roughly 12% of the tested compounds scored in any of these assays. Unless noted, calls come from the whole dose curve; as a rule, active = well fitted curve in the direction sought with a large enough effect; inconclusive = small, poorly fitted or top-dose-only effect, or another doubt; inactive = no such curve, though single readings can be large; an effect the other way counts as inactive or inconclusive.

SMILES	JMJD2A Tudor inh	PI5P4Ka inh	HP1b chromo inh	PLK1 PBD block	G9a block	BAZ2B inh
CCNC(=O)c1c(NC(=O)c2cc(-c3cc(C)cc(C)c3O)n[nH]2)sc2c1CCCC2	n	n	n	n	x	x
COc1cccc(OCCNS(=O)(=O)c2ccccc2[N+](=O)[O-])c1	n	n	n	n	x	x
Cc1cnc(C(=O)N2CCN(S(=O)(=O)c3ccc(F)c(F)c3F)CC2)cn1	n	n	n	n	x	x
Cc1cc(C2=CC(C)(c3cc(C)oc3C)Nc3nc(C(F)(F)F)nn32)c(C)o1 (stereo not drawn)	x	x	x	x	u	56µM
Cc1ccccc1C(=O)Nc1nc2nc(C)c(C)c(=O)n2[nH]1	n	x	n	x	n	n
CCC(=O)N1c2ccc(S(=O)(=O)NCCc3ccc(OC)c(OC)c3)cc2CC1C (stereo not drawn)	n	n	n	n	x	n
CC1CCCC(C)N1CCCNC(=O)C(=O)Nc1ccc2nc3n(c(=O)c2c1)CCCCC3 (stereo not drawn)	u	n	n	26.7µM	x	n
Cc1ccc(CNC(=O)Cn2c(=O)n(-c3ccc(Cl)cc3)c(=O)c3c(C)c(C)sc32)cc1	n	x	n	x	n	n
Cc1ccc(-n2c(Cc3cccn3C)nnc2SCC(=O)Nc2nnc(C)s2)cc1	n	x	n	n	n[2.33 µM]	n
O=C(Nc1ccc(S(=O)(=O)Nc2ccccn2)cc1)c1cccc(Br)c1	n	n	n	n	x	n
Cc1ccc(CCNC(=O)C2CCN(S(=O)(=O)c3ccc4c(c3)NC(=O)CO4)CC2)cc1	n	n	n	n	n	n
O=C(Nc1ccc2nn(-c3ccccc3)nc2c1)c1ccc(-c2cccc(Cl)c2)o1	n	x	n	x	14µM	n
CCNC(=S)N1CCN=C1Nc1nc(C)cc(C)n1	n	n	n	n	n	n
CCOC(=O)Cc1cc(=O)n2[nH]c(-c3ccccc3)cc2n1	n	x	n	n	u	n
O=C1CC(SC2=NCCS2)C(=O)N1c1ccc(Cl)cc1 (stereo not drawn)	n	n	n	n	n	n
S=C(N/N=C/c1cccc2ccccc12)Nc1cccc(Cl)c1	n	n	n	n	n	79.4µM
CSc1ccccc1C(=O)Nc1ccccc1C(=O)NC(C)C	u	n	n	30µM	n[12.7 µM]	n
CC1=C(C#N)C(=O)OC(C)(C)C1	n	n	n	n	13µM	n
O=C(COc1ccccc1Cl)Nc1ccc(C(=O)O)cc1NC(=O)COc1ccccc1Cl	n	-64.3	n	n	n[12.7 µM]	n
CC(C)C[C@H]1COc2cccc(N3CCSCC3)c2S(=O)(=O)N1	x	n	x	n	x	x
COCCCNCCOc1cc(C(C)C)ccc1C	3.16µM	n	u	n	u	79.4µM
Cc1cc(Br)ccc1OCCCCNCCO	3.16µM	n	u	n	x	u
O=C(Nc1cc(N2CCOCC2)ncn1)c1ccc(F)cc1	n	n	n	n	n	n
COc1ccc2nc(NC(=O)c3ccc(S(=O)(=O)N4CCC(C)CC4)cc3)sc2c1	n	x	n	x	n	n
Cn1c(Cc2ccccc2)nnc1SCC(=O)c1ccc(Br)s1	n	n	n	21µM	u	n
SMILES	JMJD2A Tudor inh	PI5P4Ka inh	HP1b chromo inh	PLK1 PBD block	G9a block	BAZ2B inh
CN(Cc1ccsc1)C(=O)CCc1nnc(Cc2c[nH]c3ccccc23)o1	45µM	n	n	24µM	n	n
O=C(O)c1ccc(NCCc2ccc(Cl)cc2)c([N+](=O)[O-])c1	n	-56	n	n	79µM	u
O=C(O)c1cc(-c2ccc(/C=N/NC(=S)Nc3ccccc3)o2)ccc1Cl	n	-71.5	n	u	n	u
Cc1onc(-c2ccccc2Cl)c1C(=O)N1CCN(c2ccc(F)cc2)CC1	n	n	n	n	n	n
CCOC(=O)N1CCN(c2c(NCCCN(CC)CC)c(=O)c2=O)CC1	n	n	n	n	n[12.7 µM]	n
Cc1cc(Cl)ccc1NC(=O)CCN1C(=O)NC(C)(C)C1=O	n	n	n	n	n[2.33 µM]	n
CCOC(=O)C(C)Sc1ccc2nnc(-c3ccc(OCC)cc3)n2n1 (stereo not drawn)	n	x	n	x	x	x
CCOC(=O)c1cnc2c(OC)cccc2c1Nc1cccc(O)c1	n	x	n	x	n	n
